The values that follow come from paper PMC7862700, “An all-to-all approach to the identification of sequence-specific readers for epigenetic DNA modifications on cytosine”.

Assay in all cases: DAPPL (digital affinity profiling via proximity ligation, sequencing); 10 mM Tris-HCl pH 7.5, 50 mM NaCl, 1 mM DTT, 4% glycerol, room temperature, 30 min; GST-TFs on glutathione beads, 16-mer random dsDNA library, 0.1% formaldehyde crosslink after washing; high values mean tight binding
Conditions in all cases: protein: recombinant; tags: N-terminal GST; dsDNA, one strand shown

One experiment has as its target T1, FLI1 (Homo sapiens, UniProt Q01543 1-452).
T1 sequence: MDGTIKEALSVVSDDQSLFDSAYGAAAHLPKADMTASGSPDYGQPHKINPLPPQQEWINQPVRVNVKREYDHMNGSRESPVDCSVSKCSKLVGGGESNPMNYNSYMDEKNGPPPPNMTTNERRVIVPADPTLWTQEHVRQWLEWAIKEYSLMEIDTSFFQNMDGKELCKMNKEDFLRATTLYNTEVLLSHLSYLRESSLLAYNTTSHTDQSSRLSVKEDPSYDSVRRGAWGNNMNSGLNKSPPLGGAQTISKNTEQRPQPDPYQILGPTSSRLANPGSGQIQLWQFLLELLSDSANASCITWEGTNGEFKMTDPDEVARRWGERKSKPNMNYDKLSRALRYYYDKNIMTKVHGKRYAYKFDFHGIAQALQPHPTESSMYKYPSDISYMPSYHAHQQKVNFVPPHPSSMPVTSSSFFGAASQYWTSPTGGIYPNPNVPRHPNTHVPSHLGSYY
Put shortly:
(§1)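 Sequencing on an Illumina NextSeq500 followed washing, crosslinking with 0.1% formaldehyde, proximity ligation (BsaI/T4 ligase, 1 h, 37 °C) and PCR amplification of pools that had been incubated for 30 min at room temperature with 200 nmole of a random double-stranded 16-mer DNA library in Tris/NaCl/DTT/glycerol buffer. Each pool held DNA-barcoded human transcription factors, expressed in yeast as GST fusions and captured on glutathione beads, plus a tag-only sample. Binding signal is a hexamer's read frequency for a factor divided by its frequency in the tag-only sample.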

In the next experiment the target is T2, ELK1 (Homo sapiens, UniProt P19419 1-428).
T2 sequence: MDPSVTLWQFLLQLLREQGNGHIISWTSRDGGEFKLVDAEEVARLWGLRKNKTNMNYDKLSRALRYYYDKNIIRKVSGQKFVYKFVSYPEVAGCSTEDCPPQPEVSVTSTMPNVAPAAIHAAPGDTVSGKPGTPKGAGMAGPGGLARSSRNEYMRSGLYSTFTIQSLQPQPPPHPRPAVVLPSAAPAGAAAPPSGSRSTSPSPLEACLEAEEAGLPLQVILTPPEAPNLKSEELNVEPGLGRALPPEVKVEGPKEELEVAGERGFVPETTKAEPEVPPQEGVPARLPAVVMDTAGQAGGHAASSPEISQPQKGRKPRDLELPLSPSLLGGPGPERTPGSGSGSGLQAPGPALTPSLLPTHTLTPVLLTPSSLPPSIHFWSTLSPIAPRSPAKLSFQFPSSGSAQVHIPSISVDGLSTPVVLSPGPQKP
Put shortly:
as §1

A further experiment addresses T3, GABPA (Homo sapiens, UniProt Q06546 1-454).
T3 sequence: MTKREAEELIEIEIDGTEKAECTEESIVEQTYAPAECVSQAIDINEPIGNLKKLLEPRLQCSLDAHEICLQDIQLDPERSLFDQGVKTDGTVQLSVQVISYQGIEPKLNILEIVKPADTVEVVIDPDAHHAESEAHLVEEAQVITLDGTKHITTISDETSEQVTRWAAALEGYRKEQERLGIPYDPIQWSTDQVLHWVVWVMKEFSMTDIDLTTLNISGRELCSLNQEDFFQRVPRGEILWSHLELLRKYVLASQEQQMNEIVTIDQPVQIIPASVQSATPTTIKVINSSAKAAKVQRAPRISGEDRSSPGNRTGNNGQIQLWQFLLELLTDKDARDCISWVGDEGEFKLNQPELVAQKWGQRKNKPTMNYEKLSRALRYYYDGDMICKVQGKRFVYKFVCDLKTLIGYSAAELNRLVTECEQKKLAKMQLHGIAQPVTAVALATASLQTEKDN
In outline:
as §1

The target in the next experiment is T4, ERG (Homo sapiens, UniProt P11308 1-479).
T4 sequence: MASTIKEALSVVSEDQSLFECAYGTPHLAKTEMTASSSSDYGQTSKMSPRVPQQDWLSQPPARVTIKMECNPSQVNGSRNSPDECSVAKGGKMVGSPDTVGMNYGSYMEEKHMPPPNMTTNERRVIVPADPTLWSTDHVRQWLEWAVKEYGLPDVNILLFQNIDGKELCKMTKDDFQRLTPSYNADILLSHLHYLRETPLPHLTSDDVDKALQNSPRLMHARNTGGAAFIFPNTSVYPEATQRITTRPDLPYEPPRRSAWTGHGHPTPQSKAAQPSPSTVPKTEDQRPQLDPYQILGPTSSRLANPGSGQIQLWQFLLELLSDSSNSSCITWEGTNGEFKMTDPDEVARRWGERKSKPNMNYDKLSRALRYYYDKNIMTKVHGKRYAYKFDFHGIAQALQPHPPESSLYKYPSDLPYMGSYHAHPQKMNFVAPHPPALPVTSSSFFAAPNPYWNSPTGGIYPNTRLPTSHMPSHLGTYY
Put shortly:
as §1

The next experiment concerns the target ELF1 (Homo sapiens, UniProt P32519 1-619). Put shortly:
as §1

A further experiment deals with T5, EHF (Homo sapiens, UniProt Q9NZC4 1-300).
T5 sequence: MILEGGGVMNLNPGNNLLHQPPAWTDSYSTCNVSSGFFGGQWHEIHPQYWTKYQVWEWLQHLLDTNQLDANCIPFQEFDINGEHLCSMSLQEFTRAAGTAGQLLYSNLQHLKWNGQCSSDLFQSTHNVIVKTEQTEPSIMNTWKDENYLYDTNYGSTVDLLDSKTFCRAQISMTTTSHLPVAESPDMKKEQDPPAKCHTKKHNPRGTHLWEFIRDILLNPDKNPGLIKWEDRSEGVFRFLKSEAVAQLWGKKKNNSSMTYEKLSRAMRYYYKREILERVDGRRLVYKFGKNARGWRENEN
Put shortly:
as §1

The next experiment deals with SPI1 (Homo sapiens, UniProt P17947 1-270). Put shortly:
as §1

The next experiment has as its target SPIB (Homo sapiens, UniProt Q01892 1-262). In outline: as §1
Another experiment concerns the target T6, ELK3 (Homo sapiens, UniProt P41970 1-407).
T6 sequence: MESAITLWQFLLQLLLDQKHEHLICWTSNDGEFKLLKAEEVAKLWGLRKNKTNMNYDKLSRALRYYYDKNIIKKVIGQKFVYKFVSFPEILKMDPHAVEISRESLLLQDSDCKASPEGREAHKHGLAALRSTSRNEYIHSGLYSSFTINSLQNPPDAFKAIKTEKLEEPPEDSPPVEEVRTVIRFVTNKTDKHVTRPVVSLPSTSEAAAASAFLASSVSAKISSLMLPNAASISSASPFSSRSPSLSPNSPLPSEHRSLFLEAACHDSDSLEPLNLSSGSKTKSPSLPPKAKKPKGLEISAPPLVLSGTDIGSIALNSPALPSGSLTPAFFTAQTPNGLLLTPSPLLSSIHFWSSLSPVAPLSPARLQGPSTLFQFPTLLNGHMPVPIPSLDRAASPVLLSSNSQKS
In outline: as §1

The target of the next experiment is T7, FEV (Homo sapiens, UniProt Q99581 1-238).
T7 sequence: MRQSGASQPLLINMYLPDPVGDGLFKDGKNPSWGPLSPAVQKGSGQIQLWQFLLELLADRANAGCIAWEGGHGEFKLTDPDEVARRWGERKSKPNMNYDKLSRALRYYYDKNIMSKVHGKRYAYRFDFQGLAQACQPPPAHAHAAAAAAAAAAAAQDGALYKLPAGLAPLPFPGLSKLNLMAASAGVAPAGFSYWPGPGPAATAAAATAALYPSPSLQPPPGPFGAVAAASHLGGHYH
Put shortly:
as §1

The next experiment addresses ETV5 (Homo sapiens, UniProt P41161 1-510). Put shortly:
as §1

A further experiment has as its target T8, SPIC (Homo sapiens, UniProt Q8N5J4 1-248).
T8 sequence: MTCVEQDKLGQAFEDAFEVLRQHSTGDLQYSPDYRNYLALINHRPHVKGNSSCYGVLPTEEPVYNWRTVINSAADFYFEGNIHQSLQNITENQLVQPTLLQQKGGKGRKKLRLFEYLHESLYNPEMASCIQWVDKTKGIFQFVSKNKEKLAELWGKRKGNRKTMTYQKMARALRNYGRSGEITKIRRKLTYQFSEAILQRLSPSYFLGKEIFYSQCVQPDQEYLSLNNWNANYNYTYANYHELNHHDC
Put shortly: as §1

For the next experiment, the target named is ELF4 (Homo sapiens, UniProt Q99607 1-663). In outline: as §1
Another experiment concerns the target ETV1 (Homo sapiens, UniProt P50549 1-477). Put shortly: as §1
Another experiment deals with T9, ERF (Homo sapiens, UniProt P50548 1-548).
T9 sequence: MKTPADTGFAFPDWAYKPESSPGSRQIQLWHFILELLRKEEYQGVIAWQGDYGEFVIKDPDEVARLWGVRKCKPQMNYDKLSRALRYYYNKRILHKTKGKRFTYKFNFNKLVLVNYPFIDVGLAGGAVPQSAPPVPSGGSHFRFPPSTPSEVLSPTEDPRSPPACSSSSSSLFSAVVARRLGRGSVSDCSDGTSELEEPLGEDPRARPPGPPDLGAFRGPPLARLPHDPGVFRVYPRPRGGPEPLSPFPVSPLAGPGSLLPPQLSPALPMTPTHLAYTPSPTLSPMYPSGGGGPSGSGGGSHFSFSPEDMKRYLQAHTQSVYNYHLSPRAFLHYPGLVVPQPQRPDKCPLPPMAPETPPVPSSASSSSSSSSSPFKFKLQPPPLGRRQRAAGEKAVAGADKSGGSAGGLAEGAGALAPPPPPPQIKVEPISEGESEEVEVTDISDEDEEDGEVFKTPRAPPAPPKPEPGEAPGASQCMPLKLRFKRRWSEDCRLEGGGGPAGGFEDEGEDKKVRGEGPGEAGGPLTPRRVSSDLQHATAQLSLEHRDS
Put shortly: as §1

The target in another experiment is T10, ETS2 (Homo sapiens, UniProt P15036 1-469).
T10 sequence: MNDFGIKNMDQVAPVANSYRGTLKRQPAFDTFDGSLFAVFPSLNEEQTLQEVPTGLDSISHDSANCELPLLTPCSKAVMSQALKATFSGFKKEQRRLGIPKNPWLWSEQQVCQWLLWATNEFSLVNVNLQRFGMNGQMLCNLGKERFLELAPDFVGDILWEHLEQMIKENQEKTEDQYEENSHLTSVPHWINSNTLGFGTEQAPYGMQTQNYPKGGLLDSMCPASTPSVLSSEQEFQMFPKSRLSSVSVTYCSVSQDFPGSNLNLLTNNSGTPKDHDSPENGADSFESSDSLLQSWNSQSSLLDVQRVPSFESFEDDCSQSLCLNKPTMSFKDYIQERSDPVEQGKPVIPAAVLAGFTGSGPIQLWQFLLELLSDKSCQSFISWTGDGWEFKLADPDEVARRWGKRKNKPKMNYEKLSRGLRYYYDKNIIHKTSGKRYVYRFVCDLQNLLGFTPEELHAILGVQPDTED
Put shortly:
as §1

The target in a further experiment is T11, ELF5 (Homo sapiens, UniProt Q9UKW6-2 1-255).
T11 sequence: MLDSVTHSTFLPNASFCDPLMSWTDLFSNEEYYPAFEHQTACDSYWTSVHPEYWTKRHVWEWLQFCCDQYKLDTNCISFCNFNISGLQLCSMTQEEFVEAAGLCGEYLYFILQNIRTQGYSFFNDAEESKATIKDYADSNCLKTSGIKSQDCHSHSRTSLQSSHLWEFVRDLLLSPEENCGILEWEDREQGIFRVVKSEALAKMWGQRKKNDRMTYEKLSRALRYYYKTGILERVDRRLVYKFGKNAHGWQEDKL
Put shortly:
as §1

The next experiment deals with T12, ETV3 (Homo sapiens, UniProt P41162-2 1-143).
T12 sequence: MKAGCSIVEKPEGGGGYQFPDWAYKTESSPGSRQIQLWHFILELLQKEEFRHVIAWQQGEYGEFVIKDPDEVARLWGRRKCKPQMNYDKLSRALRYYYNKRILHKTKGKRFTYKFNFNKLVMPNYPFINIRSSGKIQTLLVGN
Put shortly:
as §1

The target in a further experiment is ETV6 (Homo sapiens, UniProt P41212 1-452). Put shortly:
as §1

Chain of ELF1 (P32519 whole entry): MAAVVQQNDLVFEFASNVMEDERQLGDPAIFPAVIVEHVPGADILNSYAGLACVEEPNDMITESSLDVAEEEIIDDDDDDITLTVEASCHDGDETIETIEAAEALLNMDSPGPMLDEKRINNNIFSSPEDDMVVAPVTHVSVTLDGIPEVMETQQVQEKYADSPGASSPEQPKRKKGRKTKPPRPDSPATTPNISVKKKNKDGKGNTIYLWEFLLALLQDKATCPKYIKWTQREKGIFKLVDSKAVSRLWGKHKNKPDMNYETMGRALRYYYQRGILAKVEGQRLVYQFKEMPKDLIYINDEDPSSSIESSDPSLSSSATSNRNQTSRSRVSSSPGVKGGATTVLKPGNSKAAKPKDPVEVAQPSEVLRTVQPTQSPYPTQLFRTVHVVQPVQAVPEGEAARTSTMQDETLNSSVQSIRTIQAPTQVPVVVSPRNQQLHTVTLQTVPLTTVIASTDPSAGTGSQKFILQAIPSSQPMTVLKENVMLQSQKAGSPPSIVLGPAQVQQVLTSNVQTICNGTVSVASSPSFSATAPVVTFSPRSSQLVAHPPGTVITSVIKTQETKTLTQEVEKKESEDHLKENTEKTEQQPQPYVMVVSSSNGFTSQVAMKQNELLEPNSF
Chain of ELF4 (Q99607 whole entry): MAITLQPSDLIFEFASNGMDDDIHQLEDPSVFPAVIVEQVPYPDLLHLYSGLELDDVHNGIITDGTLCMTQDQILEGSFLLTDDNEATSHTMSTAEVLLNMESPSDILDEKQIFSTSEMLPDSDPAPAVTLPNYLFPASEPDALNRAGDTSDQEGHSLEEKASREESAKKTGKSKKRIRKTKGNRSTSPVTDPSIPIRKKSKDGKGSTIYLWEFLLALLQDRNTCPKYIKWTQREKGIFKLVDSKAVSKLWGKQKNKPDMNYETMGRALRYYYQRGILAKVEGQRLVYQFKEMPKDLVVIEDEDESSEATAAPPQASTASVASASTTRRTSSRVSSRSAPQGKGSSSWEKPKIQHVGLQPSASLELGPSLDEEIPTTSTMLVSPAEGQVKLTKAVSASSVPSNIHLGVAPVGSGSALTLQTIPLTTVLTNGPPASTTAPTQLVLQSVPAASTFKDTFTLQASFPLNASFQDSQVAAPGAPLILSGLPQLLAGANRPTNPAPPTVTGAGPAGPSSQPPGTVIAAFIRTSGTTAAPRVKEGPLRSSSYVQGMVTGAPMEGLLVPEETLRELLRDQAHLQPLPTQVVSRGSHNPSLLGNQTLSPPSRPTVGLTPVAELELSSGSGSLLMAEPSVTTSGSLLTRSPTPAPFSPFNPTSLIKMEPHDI
Chain of ETV6 (P41212 whole entry): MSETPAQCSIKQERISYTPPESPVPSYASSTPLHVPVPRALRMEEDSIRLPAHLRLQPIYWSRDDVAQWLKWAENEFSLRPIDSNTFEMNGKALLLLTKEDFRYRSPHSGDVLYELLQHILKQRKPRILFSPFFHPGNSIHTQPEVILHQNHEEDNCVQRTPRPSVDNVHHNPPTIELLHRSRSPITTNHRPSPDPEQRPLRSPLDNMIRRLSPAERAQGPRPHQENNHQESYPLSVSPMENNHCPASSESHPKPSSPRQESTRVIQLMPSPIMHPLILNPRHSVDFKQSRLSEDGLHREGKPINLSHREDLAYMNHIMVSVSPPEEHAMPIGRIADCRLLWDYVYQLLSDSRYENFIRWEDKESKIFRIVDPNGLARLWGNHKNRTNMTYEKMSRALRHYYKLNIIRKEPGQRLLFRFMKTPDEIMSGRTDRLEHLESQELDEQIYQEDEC
Chain of ETV5 (P41161 whole entry): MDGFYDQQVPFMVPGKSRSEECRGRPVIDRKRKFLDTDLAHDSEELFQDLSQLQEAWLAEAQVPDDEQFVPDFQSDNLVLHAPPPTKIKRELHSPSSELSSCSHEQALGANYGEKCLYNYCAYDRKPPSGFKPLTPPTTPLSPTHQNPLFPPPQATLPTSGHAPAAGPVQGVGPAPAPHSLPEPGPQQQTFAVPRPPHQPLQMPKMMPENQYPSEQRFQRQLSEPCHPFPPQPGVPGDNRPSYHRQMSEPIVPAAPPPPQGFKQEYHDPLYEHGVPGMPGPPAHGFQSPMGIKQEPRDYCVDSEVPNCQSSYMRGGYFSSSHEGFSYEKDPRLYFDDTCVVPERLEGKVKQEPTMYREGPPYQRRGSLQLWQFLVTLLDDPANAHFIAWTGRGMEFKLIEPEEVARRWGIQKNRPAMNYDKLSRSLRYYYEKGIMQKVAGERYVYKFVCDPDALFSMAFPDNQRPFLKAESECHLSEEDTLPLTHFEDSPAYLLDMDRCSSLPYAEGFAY
Chain of SPIB (Q01892 whole entry): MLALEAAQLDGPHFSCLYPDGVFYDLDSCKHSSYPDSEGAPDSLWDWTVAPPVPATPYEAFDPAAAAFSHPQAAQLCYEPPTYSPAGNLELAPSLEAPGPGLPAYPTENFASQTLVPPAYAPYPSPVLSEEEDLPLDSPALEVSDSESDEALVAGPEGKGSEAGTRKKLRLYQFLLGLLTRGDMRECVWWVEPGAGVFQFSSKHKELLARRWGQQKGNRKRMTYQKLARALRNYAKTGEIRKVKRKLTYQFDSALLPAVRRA
Chain of ETV1 (P50549 whole entry): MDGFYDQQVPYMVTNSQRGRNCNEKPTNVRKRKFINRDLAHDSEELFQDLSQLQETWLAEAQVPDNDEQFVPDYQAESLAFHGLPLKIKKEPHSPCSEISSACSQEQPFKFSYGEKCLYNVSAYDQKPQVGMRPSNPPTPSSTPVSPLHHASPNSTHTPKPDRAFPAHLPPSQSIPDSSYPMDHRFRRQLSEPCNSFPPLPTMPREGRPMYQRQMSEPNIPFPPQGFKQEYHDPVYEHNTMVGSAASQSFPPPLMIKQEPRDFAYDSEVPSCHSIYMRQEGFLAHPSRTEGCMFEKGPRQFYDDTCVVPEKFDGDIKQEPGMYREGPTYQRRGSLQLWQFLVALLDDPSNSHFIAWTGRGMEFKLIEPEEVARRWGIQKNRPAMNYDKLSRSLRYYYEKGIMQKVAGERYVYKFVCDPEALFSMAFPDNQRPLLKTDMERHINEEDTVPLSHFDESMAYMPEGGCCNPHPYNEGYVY

In the case of ATGCCG, the binding signal is 1.12 fold enrichment (6-mer frequency, TF over GST control) with FLI1; 1.13 fold enrichment (6-mer frequency, TF over GST control) with ELK1; 1.09 fold enrichment (6-mer frequency, TF over GST control) with GABPA; 1.12 fold enrichment (6-mer frequency, TF over GST control) with ERG; 1.09 fold enrichment (6-mer frequency, TF over GST control) with ELF1; 1.16 fold enrichment (6-mer frequency, TF over GST control) with EHF. The binding signal with SPI1 is 1.13 fold enrichment (6-mer frequency, TF over GST control); with SPIB it was 1.17 fold enrichment (6-mer frequency, TF over GST control); with ELK3 it was 1.07 fold enrichment (6-mer frequency, TF over GST control); in the experiment with FEV, 1.16 fold enrichment (6-mer frequency, TF over GST control); with ETV5 it was 1.15 fold enrichment (6-mer frequency, TF over GST control); in the experiment with SPIC it was 1.17 fold enrichment (6-mer frequency, TF over GST control). Further, the binding signal with ELF4 was 1.19 fold enrichment (6-mer frequency, TF over GST control); with ETV1, 1.11 fold enrichment (6-mer frequency, TF over GST control); with ERF, 1.01 fold enrichment (6-mer frequency, TF over GST control); with ETS2, 1.08 fold enrichment (6-mer frequency, TF over GST control); with ELF5 it was 1.13 fold enrichment (6-mer frequency, TF over GST control); with ETV3 it was 1.24 fold enrichment (6-mer frequency, TF over GST control). In the experiment with ETV6, the binding signal was 1.15 fold enrichment (6-mer frequency, TF over GST control).
